# Inconclusive results are not listed. A call without a number means that no potency is given here. A number with no mark means an inactive call. Activity calls are given as the source filed them. Unless noted, the call rests on the fitted dose curve; in most records, active means well fitted curve in the direction sought with a large enough effect; inconclusive means small, poorly fitted or top-dose-only effect, or another doubt; inactive means no such curve, though single readings can be large; an effect the other way counts as inactive or inconclusive.
# Columns and labels:
# [1] = target: ATP-dependent 6-phosphofructokinase (Trypanosoma brucei brucei) (UniProt O15648); assay: qHTS Assay to Find Inhibitors of T. brucei phosphofructokinase: hit validation (AID 492961);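 further: luminescence reports ADP formed as PFK phosphorylates fructose-6-phosphate with ATP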
# Chain of ATP-dependent 6-phosphofructokinase (Trypanosoma brucei brucei) (O15648 whole entry, looked up): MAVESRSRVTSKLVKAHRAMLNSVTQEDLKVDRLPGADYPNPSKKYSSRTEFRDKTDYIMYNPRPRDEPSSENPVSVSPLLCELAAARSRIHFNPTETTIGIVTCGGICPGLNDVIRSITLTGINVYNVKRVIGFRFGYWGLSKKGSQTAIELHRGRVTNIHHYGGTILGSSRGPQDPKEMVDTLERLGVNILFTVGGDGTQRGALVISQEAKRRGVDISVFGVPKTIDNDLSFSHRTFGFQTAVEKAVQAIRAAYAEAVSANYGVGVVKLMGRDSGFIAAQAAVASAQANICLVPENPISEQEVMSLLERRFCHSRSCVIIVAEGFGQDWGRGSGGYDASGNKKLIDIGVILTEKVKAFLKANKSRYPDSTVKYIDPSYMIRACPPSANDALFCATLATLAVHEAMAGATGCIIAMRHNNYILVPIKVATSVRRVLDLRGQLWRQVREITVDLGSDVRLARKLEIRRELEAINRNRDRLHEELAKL
# Summary of the method: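 Measures ADP output of PFK (1.25 nM) at 0.1 mM ATP, 0.5 mM F6P, pH 8.0 TEA buffer with 5 mM MgCl2. No-enzyme wells define full inhibition; uninhibited enzyme wells define zero.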
# [2] = target: Luciferin 4-monooxygenase (Photinus pyralis) (UniProt P08659); assay: Biochemical firefly luciferase enzyme assay for NPC (AID 624030);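 further: purified P. pyralis luciferase at 10 nM with luciferin and ATP substrate; nearly all actives have a fitted effect of over 70% in size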
# Chain of Luciferin 4-monooxygenase (Photinus pyralis) (P08659 whole entry, looked up): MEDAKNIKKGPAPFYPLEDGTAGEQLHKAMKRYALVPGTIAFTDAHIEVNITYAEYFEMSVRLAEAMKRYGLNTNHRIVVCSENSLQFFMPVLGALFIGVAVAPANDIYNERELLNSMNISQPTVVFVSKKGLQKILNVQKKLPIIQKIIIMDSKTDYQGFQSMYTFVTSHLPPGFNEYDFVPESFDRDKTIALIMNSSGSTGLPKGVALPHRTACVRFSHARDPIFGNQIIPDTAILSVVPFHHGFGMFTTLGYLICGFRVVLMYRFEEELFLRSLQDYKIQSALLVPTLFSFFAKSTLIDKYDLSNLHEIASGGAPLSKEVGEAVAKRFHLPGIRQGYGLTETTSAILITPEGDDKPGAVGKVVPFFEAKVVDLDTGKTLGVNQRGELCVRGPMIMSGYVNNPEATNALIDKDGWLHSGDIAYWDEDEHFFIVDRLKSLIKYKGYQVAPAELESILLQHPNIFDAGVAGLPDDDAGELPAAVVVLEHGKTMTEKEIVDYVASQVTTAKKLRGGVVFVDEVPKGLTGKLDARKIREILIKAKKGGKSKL
# Summary of the method: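 Direct inhibition of firefly luciferase enzyme (10 nM final, 50 mM Tris Acetate) assessed by luminescence within 5 minutes. Percent activity scaled between DMSO and PTC124 positive control, with concentration-effect curves classified by fit quality and response.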
# [3] = S16 Schwann cell PMP22 intronic element beta-lactamase assay (AID 624044; calls by dose curve; further: nearly all actives have a fitted effect of over 15% in size; further: potency means the concentration at half of the fitted maximal effect); conditions: S16 rat Schwann cells, PMP22 element beta-lactamase FRET, 24 h; ratio activity, negative = inhibition: at 38.3 µM (top of the series)
# Summary of the method: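 Rat S16 Schwann cells with beta-Lac driven by a PMP22 intronic element, compound-treated 24 h at 37 °C. LiveBLAzer FRET B/G read: 460 nm normalized to potassium clavulanate vs DMSO; 535 nm FRET as viability; concentration-effect curves classified.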
# [4] = qHTS profiling for inhibitors of Plasmodium falciparum proliferation (AID 504749); further: potency means the concentration at half of the fitted maximal effect; on all read-outs here: nearly all actives have a fitted effect of over 60% in size; conditions: P. falciparum in erythrocytes, SYBR Green DNA, 72 h; for activity, negative = inhibition: at 28.7 µM (top of the series)
# Summary of the method: (§1)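 Three-day growth assay of blood-stage parasites in erythrocytes (0.3% parasitemia, 2.5% hematocrit) at 37 C, 5% CO2, quantified by SYBR Green DNA staining after overnight detergent lysis.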
# AA1029 = assay: as above; conditions: P. falciparum in erythrocytes, SYBR Green DNA, 72 h; series mostly up to 28.7 µM
# Summary of the method: as §1
# CP185 = assay: as above; conditions: P. falciparum in erythrocytes, SYBR Green DNA, 72 h; series mostly up to 28.7 µM
# Summary of the method: as §1
# CP192 = assay: as above; conditions: P. falciparum in erythrocytes, SYBR Green DNA, 72 h; series mostly up to 28.7 µM
# Summary of the method: as §1
# CP211 = assay: as above; conditions: P. falciparum in erythrocytes, SYBR Green DNA, 72 h; series mostly up to 28.7 µM
# Summary of the method: as §1
# CP262 = assay: as above; conditions: P. falciparum in erythrocytes, SYBR Green DNA, 72 h; series mostly up to 28.7 µM
# Summary of the method: as §1
# CP269 = assay: as above; conditions: P. falciparum in erythrocytes, SYBR Green DNA, 72 h; series mostly up to 28.7 µM
# Summary of the method: as §1
# CP315 = assay: as above; conditions: P. falciparum in erythrocytes, SYBR Green DNA, 72 h; series mostly up to 28.7 µM
# Summary of the method: as §1
# CP329 = assay: as above; conditions: P. falciparum in erythrocytes, SYBR Green DNA, 72 h; series mostly up to 28.7 µM
# Summary of the method: as §1
# Dd2 = assay: as above; conditions: P. falciparum in erythrocytes, SYBR Green DNA, 72 h; series mostly up to 28.7 µM
# Summary of the method: as §1
# ECU = assay: as above; conditions: P. falciparum in erythrocytes, SYBR Green DNA, 72 h; series mostly up to 28.7 µM
# Summary of the method: as §1
# FAB9 = assay: as above; conditions: P. falciparum in erythrocytes, SYBR Green DNA, 72 h; series mostly up to 28.7 µM
# Summary of the method: as §1
# PC49 = assay: as above; conditions: P. falciparum in erythrocytes, SYBR Green DNA, 72 h; series mostly up to 28.7 µM
# Summary of the method: as §1
# CP238 = assay: as above; conditions: P. falciparum in erythrocytes, SYBR Green DNA, 72 h; series mostly up to 28.7 µM
# Summary of the method: as §1
# CP286 = assay: as above; conditions: P. falciparum in erythrocytes, SYBR Green DNA, 72 h; series mostly up to 28.7 µM
# Summary of the method: as §1
# N140 = assay: as above; conditions: P. falciparum in erythrocytes, SYBR Green DNA, 72 h; series mostly up to 28.7 µM
# Summary of the method: as §1
# JCK = assay: as above; conditions: P. falciparum in erythrocytes, SYBR Green DNA, 72 h; series mostly up to 28.7 µM
# Summary of the method: as §1
smiles,measurement,setting,value
CCOc1ccccc1O[C@@H](c1ccccc1)[C@@H]1CNCCO1,Potency,[1],inactive
same,Potency,[2],inactive
same,Potency,[3],inactive
same,"activity, negative = inhibition",[4]; parasite line A,-12.8%
same,Potency,AA1029,5.62 µM (active)
same,Potency,CP185,inactive
same,Potency,CP192,inactive
same,Potency,CP211,inactive
same,Potency,CP262,inactive
same,Potency,CP269,inactive
same,Potency,CP315,inactive
same,Potency,CP329,inactive
same,Potency,Dd2,0.0794 µM (active)
same,Potency,ECU,7.94 µM (active)
same,Potency,FAB9,inactive
same,Potency,PC49,2.24 µM (active)
CN(C)CC[C@@](O)(c1ccccc1)c1ccccc1Cl,Potency,[1],inactive
same,Potency,[2],inactive
same,"activity, negative = inhibition",[4]; parasite line A,-12.9%
same,Potency,AA1029,4.47 µM (active)
same,Potency,CP185,11.2 µM (active)
same,Potency,CP238,11.2 µM (active)
same,Potency,CP262,inactive
same,Potency,CP269,12 µM (active)
same,Potency,CP286,7.94 µM (active)
same,Potency,Dd2,2 µM (active)
same,Potency,ECU,7.94 µM (active)
same,Potency,FAB9,inactive
same,Potency,N140,4.47 µM (active)
CC(C)CCCC(C)C1CC(=O)C2=C3CCC4CC(O)CCC4(C)C3CCC21C (stereo not given),Potency,[1],inactive
same,Potency,[2],inactive
same,Potency,[3],inactive
same,"activity, negative = inhibition",[4]; parasite line A,4.35%
same,"activity, negative = inhibition",[4]; parasite line B,-0.553%
same,Potency,AA1029,inactive
same,Potency,CP185,inactive
same,Potency,CP192,inactive
same,Potency,CP211,inactive
same,Potency,CP238,inactive
same,Potency,CP262,inactive
same,Potency,CP269,inactive
same,Potency,CP315,inactive
same,Potency,CP329,inactive
same,Potency,Dd2,12.6 µM (active)
same,Potency,ECU,inactive
same,Potency,FAB9,inactive
same,Potency,JCK,inactive
same,Potency,N140,inactive
same,Potency,PC49,inactive
CCC1OC(=O)C[C@H](O)C(C)[C@@H](O[C@@H]2OC(C)C(O)C(N(C)C)C2O)C(CCN2CC(C)CC(C)C2)CC(C)C(=O)/C=C/C(C)=C\[C@@H]1COC1OC(C)C(O)C(OC)C1OC (stereo not given in full),Potency,[1],inactive
same,Potency,[2],inactive
same,"activity, negative = inhibition",[4]; parasite line A,-29.2%
same,Potency,CP286,5.62 µM (active)
same,Potency,Dd2,3.98 µM (active)
same,Potency,FAB9,inactive
same,Potency,N140,10 µM (active)
O=C(O)C[CH2][Ge](=[O])[O][Ge](=[O])[CH2]CC(=O)O,Potency,[1],inactive
same,Potency,[2],inactive
same,Potency,[3],inactive
same,"activity, negative = inhibition",[4]; parasite line A,10.2%
same,Potency,AA1029,inactive
same,Potency,CP185,inactive
same,Potency,CP192,inactive
same,Potency,CP211,inactive
same,Potency,CP238,inactive
same,Potency,CP262,inactive
same,Potency,CP269,inactive
same,Potency,CP286,inactive
same,Potency,CP315,inactive
same,Potency,CP329,inactive
same,Potency,Dd2,inactive
same,Potency,ECU,inactive
same,Potency,FAB9,inactive
same,Potency,JCK,inactive
same,Potency,N140,inactive
same,Potency,PC49,inactive
CNC1CCc2cc(OC)c(OC)c(OC)c2-c2ccc(OC)c(=O)cc21 (stereo not given),Potency,[1],inactive
same,Potency,[2],inactive
same,Potency,[3],0.178 µM (active)
same,"activity, negative = inhibition",[4]; parasite line A,-5.32%
same,"activity, negative = inhibition",[4]; parasite line B,0.292%
same,Potency,AA1029,inactive
same,Potency,CP185,inactive
same,Potency,CP192,inactive
same,Potency,CP211,inactive
same,Potency,CP238,inactive
same,Potency,CP262,inactive
same,Potency,CP269,inactive
same,Potency,CP286,inactive
same,Potency,CP315,inactive
same,Potency,CP329,inactive
same,Potency,ECU,inactive
same,Potency,FAB9,inactive
same,Potency,JCK,inactive
same,Potency,N140,inactive
same,Potency,PC49,inactive
C=CCN1CC(C(=O)N(CCCN(C)C)C(=O)NCC)CC2c3cccc4[nH]cc(c34)CC21 (stereo not given),Potency,[1],inactive
same,Potency,[2],inactive
same,Potency,[3],inactive
same,"activity, negative = inhibition",[4]; parasite line B,-28.9%
same,Potency,CP185,inactive
same,Potency,CP192,inactive
same,Potency,CP211,inactive
same,Potency,CP238,inactive
same,Potency,CP262,inactive
same,Potency,CP269,inactive
same,Potency,CP286,12.6 µM (active)
same,Potency,CP315,inactive
same,Potency,CP329,inactive
same,Potency,Dd2,8.91 µM (active)
same,Potency,FAB9,inactive
same,Potency,JCK,inactive
same,Potency,PC49,inactive
C=C1CC[C@H](O)C/C1=C/C=C1\CCC[C@]2(C)[C@@H]([C@H](C)CC[C@@H](O)C(C)(C)O)CC[C@@H]12,Potency,[1],inactive
same,Potency,[2],inactive
same,Potency,[3],inactive
same,Potency,CP192,inactive
same,Potency,CP211,inactive
same,Potency,CP262,inactive
same,Potency,CP269,inactive
same,Potency,CP286,inactive
same,Potency,CP315,inactive
same,Potency,CP329,inactive
same,Potency,ECU,10 µM (active)
same,Potency,FAB9,inactive
same,Potency,N140,8.91 µM (active)
same,Potency,PC49,inactive
C=C1CC[C@H](O)C/C1=C/C=C1\CCC[C@]2(C)[C@@H]([C@H](C)CCCC(C)(C)O)CC[C@@H]12,Potency,[1],inactive
same,Potency,[2],inactive
same,Potency,[4]; parasite line B,11.2 µM (active)
same,Potency,AA1029,12.6 µM (active)
same,Potency,CP192,inactive
same,Potency,CP211,inactive
same,Potency,CP262,inactive
same,Potency,CP269,inactive
same,Potency,CP315,inactive
same,Potency,CP329,inactive
same,Potency,Dd2,12.6 µM (active)
same,Potency,ECU,12.6 µM (active)
same,Potency,FAB9,inactive
same,Potency,JCK,inactive
same,Potency,N140,10 µM (active)
CC[C@H]1OC(=O)[C@H](C)C(=O)[C@H](C)[C@@H](OC2O[C@H](C)C[C@H](N(C)C)[C@@H]2O)[C@@](C)(OC)C[C@@H](C)C(=O)[C@@H](C)C2N(CCCCn3cnc(-c4cccnc4)c3)C(=O)O[C@@]21C (stereo not given in full),Potency,[1],inactive
same,Potency,[2],inactive
same,Potency,[3],inactive
same,"activity, negative = inhibition",[4]; parasite line A,-28.5%
same,Potency,CP185,inactive
same,Potency,CP192,inactive
same,Potency,CP211,inactive
same,Potency,CP238,inactive
same,Potency,CP262,inactive
same,Potency,CP269,inactive
same,Potency,CP286,inactive
same,Potency,CP315,inactive
same,Potency,CP329,inactive
same,Potency,ECU,10 µM (active)
same,Potency,FAB9,inactive
same,Potency,PC49,inactive
COc1ccc(CC(C)NCC(O)c2ccc(O)c(NC=O)c2)cc1 (stereo not given),Potency,[1],inactive
same,Potency,[2],inactive
same,Potency,[3],inactive
C[C@]12CCC(=O)C=C1[C@@H]1C[C@H]1[C@H]1[C@@H]3[C@@H]4C[C@H]4[C@@]4(CCC(=O)O4)[C@@]3(C)CC[C@@H]12,Potency,[1],inactive
same,Potency,[2],inactive
same,Potency,[3],inactive
same,"activity, negative = inhibition",[4]; parasite line A,-2.83%
same,"activity, negative = inhibition",[4]; parasite line B,-11.7%
same,Potency,AA1029,inactive
same,Potency,CP185,inactive
same,Potency,CP192,inactive
same,Potency,CP211,inactive
same,Potency,CP238,inactive
same,Potency,CP262,inactive
same,Potency,CP269,inactive
same,Potency,CP286,inactive
same,Potency,CP315,inactive
same,Potency,CP329,inactive
same,Potency,Dd2,inactive
same,Potency,ECU,inactive
same,Potency,FAB9,inactive
same,Potency,JCK,inactive
same,Potency,N140,inactive
same,Potency,PC49,inactive
C/C(=C(/CCOC(=O)C(C)C)SS/C(CCOC(=O)C(C)C)=C(\C)N(C=O)Cc1cnc(C)nc1N)N(C=O)Cc1cnc(C)nc1N,Potency,[1],inactive
same,Potency,[2],inactive
same,Potency,[3],inactive
same,"activity, negative = inhibition",[4]; parasite line B,-17.2%
same,Potency,AA1029,inactive
same,Potency,CP185,inactive
same,Potency,CP192,inactive
same,Potency,CP211,inactive
same,Potency,CP238,inactive
same,Potency,CP269,inactive
same,Potency,CP286,inactive
same,Potency,CP315,inactive
same,Potency,Dd2,inactive
same,Potency,ECU,inactive
same,Potency,FAB9,inactive
same,Potency,JCK,inactive
same,Potency,N140,inactive
same,Potency,PC49,inactive
COC(=O)C1[C@@H](OC)C(OC(=O)COc2ccc(OC)cc2)C[C@@H]2CN3CCc4c([nH]c5cc(OC)ccc45)[C@H]3C[C@H]12 (stereo not given in full),Potency,[1],inactive
same,Potency,[2],inactive
same,Potency,[3],inactive
same,Potency,AA1029,10 µM (active)
same,Potency,CP192,inactive
same,Potency,CP211,inactive
same,Potency,CP262,inactive
same,Potency,CP286,11.2 µM (active)
same,Potency,CP315,inactive
same,Potency,Dd2,10 µM (active)
same,Potency,JCK,inactive
same,Potency,N140,11.2 µM (active)
same,Potency,PC49,inactive
C=C1N[C@]2(C(=O)COC(C)=O)[C@@H](C[C@H]3[C@@H]4CCC5=CC(=O)C=C[C@]5(C)[C@H]4[C@@H](O)C[C@@]32C)O1,Potency,[1],inactive
same,Potency,[2],inactive
same,Potency,[3],inactive
same,"activity, negative = inhibition",[4]; parasite line B,-29.8%
same,Potency,CP192,inactive
same,Potency,CP315,inactive
same,Potency,Dd2,inactive
same,Potency,ECU,inactive
same,Potency,FAB9,inactive
same,Potency,JCK,inactive
same,Potency,N140,inactive
same,Potency,PC49,inactive

# Reference: PubChem BioAssay (NCATS)
